# Compounds with a hit are over-represented: about 2.3% of the library has one in this group of screens.
# CHT allo act: CHT positive allosteric modulators, primary screen, cell-based, membrane potential dye, choline EC20. High affinity choline transporter 1 (Homo sapiens), Q9GZV3. CHT-expressing cells; stronger effect = higher value; LV-AA mutant CHT in HEK293 cells. B-score at 10 µM. 310,000 tested, 0.49% active;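 active = initial fluorescence not abnormally high and integrated response B-score, plate-corrected, over 3 SD above library mean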
# TMEM16A act: TMEM16A chloride channel activators or potentiators, primary screen, cell-based, HTS | Anoctamin-1 (Mus musculus), Q8BHY3 | HEK293 TMEM16A/YFP-H148Q/I152L, iodide quench fluorescence; stronger effect = lower value | B-score at 10 µM | 340,000 tested, 0.3% active | AID 623877, 2012;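 active = fluorescence-ratio B-score plate-corrected deviation score at least 3 library SD below zero, with starting fluorescence score within 5 deviations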;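 note: channel opened by trigger with iodide after compound preincubation; score built on the fluorescence ratio of max minus min over baseline; more negative score means more quench and so TMEM16A activation or potentiation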
# Target sequence (Q8BHY3 whole entry, looked up): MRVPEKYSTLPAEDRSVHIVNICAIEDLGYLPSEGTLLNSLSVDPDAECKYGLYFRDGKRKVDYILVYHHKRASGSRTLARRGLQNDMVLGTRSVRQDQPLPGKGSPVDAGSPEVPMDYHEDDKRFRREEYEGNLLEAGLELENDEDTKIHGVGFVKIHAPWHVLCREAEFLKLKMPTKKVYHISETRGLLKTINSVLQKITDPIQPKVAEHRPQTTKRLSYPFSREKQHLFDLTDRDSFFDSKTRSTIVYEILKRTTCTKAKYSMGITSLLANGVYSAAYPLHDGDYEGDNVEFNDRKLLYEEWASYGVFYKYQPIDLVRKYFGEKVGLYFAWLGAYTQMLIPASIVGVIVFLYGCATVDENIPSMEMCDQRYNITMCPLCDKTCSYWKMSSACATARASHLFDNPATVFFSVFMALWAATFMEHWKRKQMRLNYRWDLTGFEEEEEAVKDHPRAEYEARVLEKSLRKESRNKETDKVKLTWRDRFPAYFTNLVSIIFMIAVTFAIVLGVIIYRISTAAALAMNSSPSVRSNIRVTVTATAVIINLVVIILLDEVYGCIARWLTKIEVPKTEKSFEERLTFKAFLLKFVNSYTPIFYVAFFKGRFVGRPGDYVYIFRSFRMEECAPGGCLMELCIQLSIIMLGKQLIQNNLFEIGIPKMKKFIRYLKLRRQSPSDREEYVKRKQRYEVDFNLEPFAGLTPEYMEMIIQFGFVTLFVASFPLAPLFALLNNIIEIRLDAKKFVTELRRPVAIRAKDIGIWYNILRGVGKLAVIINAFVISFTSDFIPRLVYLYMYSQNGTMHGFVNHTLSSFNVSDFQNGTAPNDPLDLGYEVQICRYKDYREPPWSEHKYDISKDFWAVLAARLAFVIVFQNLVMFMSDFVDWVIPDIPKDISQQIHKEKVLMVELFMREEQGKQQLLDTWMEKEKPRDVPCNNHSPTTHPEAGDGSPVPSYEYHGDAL
# CHT inh: inhibitors of human choline transporter CHT; CHT-expressing cells, membrane potential dye, choline response; stronger effect = lower value; B-score at 10 µM; High affinity choline transporter 1 (Homo sapiens), Q9GZV3; AID 488975, 2010; 310,000 tested, 0.86% active;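 active = B-score over 3 SD under the library average, and starting fluorescence ratio not unusually high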;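 note: choline stimulus applied at its EC90 after an EC20 pre-addition; B-score computed on integrated fluorescence ratio after choline addition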
# TMEM16A inh: TMEM16A chloride channel inhibitors, primary screen, cell-based, HTS. normalized B-score (activity score, 25-100; higher = stronger inhibition) at 10 µM. HEK293 TMEM16A/YFP iodide influx fluorescence, ionomycin. 310,000 tested, 1.2% active;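 active = ratio plate-corrected score three or more library SD toward inhibition, starting fluorescence score within five deviations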;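 note: score derived from kinetic fluorescence span divided by baseline fluorescence per well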
# CHT inh conf: CHT inhibitors, confirmation, cell-based, membrane potential dye, duplicate | shares compounds with CHT inh | AID 493221, 2011 | CHT activity remaining % of control (stronger effect = lower value), % at 10 µM | CHT-expressing cells, choline membrane potential dye; LV-to-AA substituted CHT, HEK293 cells | 2,400 tested, 70% active;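 active = choline transporter activity left, mean of duplicates at 10 µM, below buffer-only control mean minus 3 SD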;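 note: depolarization triggered by choline at its EC90 following an EC20 pre-addition; 0% = hemicholinium-3 full block and 100% = buffer-only control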
# HEK293 MPD ctr: membrane potential effects in parental HEK293, counter-screen for CHT inhibitor project, cell-based, membrane potential dye; membrane potential ratio readout (active if shifted either direction beyond buffer ±3SD; no single direction) at 10 µM; choline response; active = decrease or increase beyond buffer ±3SD; AID 493222, 2011; 2,400 tested, 4% active; shares compounds with CHT inh;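 note: parental cells lack the transporter so any hit is non-specific; ratio is peak minus trough fluorescence over baseline after EC90 choline challenge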
# Starred values were filed as active, the others as inactive; i = inactive; . = no result given.
SMILES,CHT allo act,TMEM16A act,CHT inh,TMEM16A inh,CHT inh conf,HEK293 MPD ctr
O=C(Nc1scc(-c2ccccc2)c1C(=O)O)c1ccco1,i,i,i,i,.,.
COCCCNC(=O)Cn1ncc2ccsc2c1=O,i,i,i,i,.,.
CCCCOc1ccc(C(=O)NCC(=O)OC2CCOC2=O)cc1 (centres undefined),i,.,-5*,i,i,i
Cc1nc(CN2CCN(C(=O)c3ccc(Br)cc3)CC2)cs1,i,i,i,i,.,.
O=C(NC1CCCCC1)C(c1ccc2ncccc2c1)N(Cc1ccc2c(c1)OCO2)C(=O)c1ccc2c(c1)OCCO2 (centres undefined),i,i,-14*,i,30%*,i
C=CCn1c(SCC(=O)NC(=O)NC2CCCC2)nnc1C1CCCCC1,i,i,-5*,i,68%*,i
CCOc1ccc(-n2c(SCc3nc(-c4cccs4)no3)nnc2-c2ccncc2)cc1,i,i,-5*,i,i,i
CC(=O)c1ccc(S(=O)(=O)N2CCN(C(=O)c3ccc(-n4nc(C)c(Cl)c4C)cc3)CC2)cc1,.,i,.,.,.,.
CCCCn1c(N)c(N(CC(C)C)C(=O)c2cc(-c3ccncc3)nc3ccccc23)c(=O)[nH]c1=O,i,i,i,i,.,.
Cc1cc(C)c(NC(=O)CN2CCN(C)CC2)c(C)c1,i,i,i,i,.,.
CN(C)c1nc(-c2ccccc2)c2cnn(Cc3ccccc3)c2n1,i,i,i,i,.,.
Cc1cc(C(=O)CSc2n[nH]c(N)n2)c(C)n1-c1ccc(F)cc1,i,i,-8.2*,i,71%*,i
CCN(CC)CCCNC(=O)c1ccccc1NC(=O)C1=CSCCO1,i,i,-12*,i,21%*,i
O=C1CCC([N+](=O)[O-])C(c2ccc3c(c2)OCO3)N1 (centres undefined),i,i,-12*,i,i,i
CCc1ccc2c(c1)C1(NN=C(c3ccc(C)cc3)S1)C(=O)N2 (centres undefined),i,i,-5.9*,i,67%*,i
Cc1onc(-c2ccccc2)c1C(=O)Nc1nc2c(s1)CCCC2,i,i,i,i,.,.
CCc1ccc(NC(=O)C(=O)NCc2ccccn2)cc1,i,i,i,i,.,.
CCOC(=O)C1=C(c2ccccc2)OC(N)=C(C#N)C1c1cccs1 (centres undefined),i,i,i,i,.,.
CC(C)n1cnc2c(N(C)c3cccc(Cl)c3)nc(N(CCO)CCO)nc21,i,i,-6.6*,i,52%*,i
COc1ccc2c(c1)c(CC(=O)Nc1ccc(C(C)=O)cc1)c(C)n2C(=O)c1ccc(Cl)cc1,i,i,i,i,.,.
Cn1c(N2CCOCC2)c(/C=N/OC(=O)c2ccc(F)cc2)c2ccccc21,i,i,-7.4*,i,44%*,i
COc1ccc([N+](=O)[O-])c(S(=O)(=O)c2ccccc2)n1,i,i,-5.3*,i,44%*,i
CCC(C(=O)Nc1cc(C)cc(C)n1)c1ccccc1 (centres undefined),i,i,i,i,.,.
CCOC(=O)C1=C(C)N=c2s/c(=C/c3cccc([N+](=O)[O-])c3O)c(=O)n2C1c1cc(OC)c(OC)c(OC)c1 (centres undefined),i,i,-9.8*,i,28%*,i
CC(C)COc1nc2ccccc2nc1N1CCN(C)CC1,i,i,-6*,i,41%*,i
SMILES,CHT allo act,TMEM16A act,CHT inh,TMEM16A inh,CHT inh conf,HEK293 MPD ctr
O=C1NC(=S)S/C1=C\c1coc2ccccc2c1=O,i,i,-8.4*,i,55%*,i
O=C(Nc1ccc(S(=O)(=O)N2CCOCC2)cc1)c1ccc(Cl)cc1Cl,i,i,-6.4*,i,43%*,i
CC(NC(=O)/C=C/c1ccccc1)c1ccccc1 (centres undefined),i,i,-5.4*,i,i,i
Cc1cc(C(=O)CSc2n[nH]c(N)n2)c(C)n1-c1ccccc1,i,i,i,i,.,.
O=C(Oc1ccc2ccccc2c1Br)N1CCCCCC1,i,i,i,i,.,.
CCC(C)c1ccc(NC(=S)NC(C)C2CCCO2)cc1 (centres undefined),i,i,-8.3*,i,47%*,i
N#CCCN(Cc1ccccc1)S(=O)(=O)c1cccs1,i,i,i,i,.,.
CN1CCN(c2ccc(S(=O)(=O)N3CCCCC3)cc2NC(=O)CSCc2ccccc2)CC1,i,i,-6.8*,i,48%*,i
CCOC(=O)c1c(C)oc2ccc(O)c(CN(C)C)c12,i,i,i,i,.,.
Cc1cc(SC(C)C(=O)Nc2ncc(Cl)cc2Cl)nc2ccccc12 (centres undefined),i,i,i,i,.,.
COc1cc(C(CCN2CCCC(C)C2)c2c(OC)cc(OC)c3c(-c4ccccc4)cc(=O)oc23)cc(OC)c1OC (centres undefined),i,i,-8.7*,i,22%*,i
COc1cc(Cl)c(C)cc1NC(=S)NN,i,i,i,i,.,.
COC(=O)Cc1csc(NC(=O)CSc2nnc3ccccn23)n1,i,i,i,i,.,.
C=CCN(C(=O)CCC(=O)Nc1cc(C)on1)C(C(=O)NC1CCCC1)c1ccc(Cl)cc1 (centres undefined),i,i,i,i,.,.
S=C1NCCNC(=S)NCCOCCOCCOCCN1,i,i,i,i,.,.
COc1ccc(NC(=O)CS(=O)c2ccc(Cl)c(Cl)c2)cc1 (centres undefined),i,i,i,i,.,.
COc1ccc(CCNC(=O)c2cccc(NC(=O)CC3SC(N4CCCCC4)=NC3=O)c2)cc1OC (centres undefined),i,i,i,i,.,.
CCCN(CCC)c1nc(N(CCC)CCC)[nH]c(=O)n1,i,i,-5.1*,i,64%*,i
CN1CCN(CCNC(=O)c2ccc3nc(-c4ccc(F)cc4)c(-c4ccc(F)cc4)nc3c2)CC1,i,i,-12*,i,8.4%*,i
CCCc1cc(NCC2CCCO2)n2c(nc3ccccc32)c1C#N (centres undefined),i,i,-6.9*,i,43%*,i
Cc1ccnc(NC(=O)CN2C(=O)c3ccccc3S2(=O)=O)c1,i,i,i,i,.,.
CCCOC(=O)c1ccc(Oc2cn[nH]c2-c2ccc(OCC)cc2O)cc1,i,i,i,i,.,.
COc1ccc(/C=C(\C#N)c2nc3ccccc3[nH]2)cc1O,.,i,.,.,.,.

# Source: PubChem BioAssay
